Experimental data as given in PubChem BioAssay (NCI).
The panel holds about 79,000 compounds, 15% with a hit somewhere; the sample as a whole holds those more often. Activity calls are given as the source filed them. Cut-off read from the data, not from the text of the source: active = growth inhibition above about 70%; inactive = the rest.

Assays:
[1] = NCI Yeast Anticancer Drug Screen. Data for the rad52 strain (AID 147);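 note: 0% = growth of vehicle-treated control cultures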; conditions: S. cerevisiae rad52 mutant growth inhibition, hits give high values
Summary of the method: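 Compounds are applied to a genetically defined yeast strain lacking normal DNA damage repair, and inhibition of growth is expressed relative to cultures given vehicle only.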

[2] = NCI Yeast Anticancer Drug Screen. Data for the wt1 strain (AID 149);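 note: 0% = growth of vehicle-treated wt1 cultures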; conditions: S. cerevisiae wt1 strain (SPY 50644) growth inhibition, hits give high values
Summary of the method: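 wt1 yeast, compound-treated; % growth inhibition vs vehicle control.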

[3] = NCI Yeast Anticancer Drug Screen. Data for the rad50EPP+ strain (AID 151);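 note: 0% = growth of vehicle-treated control cultures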; conditions: S. cerevisiae rad50 mutant strain, hits give high values
Summary of the method: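 Compounds were applied to the rad50EPP+ yeast strain, which bears a defined DNA repair alteration, and growth inhibition was determined relative to vehicle-treated cultures.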

[4] = NCI Yeast Anticancer Drug Screen. Data for the mgt1 strain (AID 153); conditions: S. cerevisiae mgt1 mutant growth inhibition, hits give high values
Summary of the method: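 Strain: mgt1 yeast, one of a set carrying defined DNA damage repair or cell cycle control alterations. Compound-treated growth compared with vehicle.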

[5] = NCI Yeast Anticancer Drug Screen. Data for the rad50 strain (AID 155);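 note: 0% = growth of vehicle-only cultures of the same strain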; conditions: S. cerevisiae rad50 strain growth inhibition, hits give high values
Summary of the method: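 Genetically altered yeast (DNA repair pathway); compound treatment; growth inhibition vs vehicle ctrl.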

[6] = NCI Yeast Anticancer Drug Screen. Data for the mec2-1 strain (AID 157); conditions: S. cerevisiae mec2-1 strain, hits give high values
Summary of the method: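 Strain: mec2-1 (DNA repair/cell cycle alteration). Compound exposure, then growth measured; inhibition expressed relative to vehicle.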

[7] = NCI Yeast Anticancer Drug Screen. Data for the sgs1 mgt1 strain (AID 161);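 note: 0% = growth of cultures given vehicle only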; conditions: S. cerevisiae sgs1 mgt1 strain, hits give high values
Summary of the method: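 Inhibition of yeast growth, normalised to vehicle-treated controls, is reported for a strain bearing genetic alterations in DNA damage repair.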

[8] = NCI Yeast Anticancer Drug Screen. Data for the CLN2oe strain (AID 163);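 note: 0% = growth of vehicle-only control cultures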; conditions: S. cerevisiae CLN2oe strain, hits give high values
Summary of the method: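 Growth of a genetically modified yeast strain is measured after compound exposure and compared with cultures given vehicle alone.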

[9] = NCI Yeast Anticancer Drug Screen. Data for the cln2 rad14 strain (AID 165);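 note: 0% = growth equal to vehicle treated cultures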; conditions: S. cerevisiae cln2 rad14 strain, hits give high values
Summary of the method: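 Compounds are applied to the cln2 rad14 yeast strain, and growth is then compared with that of vehicle-treated cultures to give inhibition.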

[10] = NCI Yeast Anticancer Drug Screen. Data for the bub3 strain (AID 167); conditions: S. cerevisiae bub3 mutant strain, hits give high values
Summary of the method: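 Yeast carrying a defined mutation is treated with each compound, and growth is compared with that of vehicle-exposed cells to give inhibition.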

[11] = NCI Yeast Anticancer Drug Screen. Data for the wt2 strain (AID 169);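 note: 0% = growth of vehicle-treated yeast cultures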; conditions: S. cerevisiae wt2 strain growth inhibition, hits give high values
Summary of the method: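 This strain belongs to a panel of yeast strains with defined genetic alterations in DNA damage repair or cell cycle control. Compounds are applied, and growth inhibition is measured against vehicle-treated cultures.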

[12] = NCI Yeast Anticancer Drug Screen. Data for the mlh1 strain (AID 171);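 note: 0% = growth of vehicle-treated control cultures of the same strain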; conditions: S. cerevisiae mlh1 strain growth inhibition, hits give high values
Summary of the method: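 Growth of the mutant yeast strain after compound exposure, expressed as inhibition relative to vehicle-only controls.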

[13] = NCI Yeast Anticancer Drug Screen. Data for the sgs1 strain (AID 173);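 note: 0% = growth of vehicle-only control cultures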; conditions: S. cerevisiae sgs1 mutant, hits give high values
Summary of the method: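 Growth of a yeast strain bearing a defined genetic alteration is measured after compound treatment. Inhibition is expressed relative to vehicle-only controls.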

[14] = NCI Yeast Anticancer Drug Screen. Data for the mlh1 rad18 strain (AID 175); conditions: S. cerevisiae mlh1 rad18 strain growth inhibition, hits give high values
Summary of the method: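 Read-out is yeast growth inhibition, calculated against vehicle-only controls. The compound was applied to a strain engineered with DNA damage repair alterations.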

[15] = NCI Yeast Anticancer Drug Screen. Data for the rad18 strain (AID 177); conditions: S. cerevisiae rad18 mutant growth inhibition, hits give high values
Summary of the method: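 Growth of the mutant yeast strain after compound exposure, normalised to vehicle-only cultures.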

[16] = NCI Yeast Anticancer Drug Screen. Data for the rad14 strain (AID 159);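 note: 0% = growth of vehicle-treated control cultures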; conditions: S. cerevisiae rad14 strain growth inhibition, hits give high values
Summary of the method: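 Test compounds were applied to a repair-deficient yeast strain. Its growth was then compared with that of cultures given vehicle alone, and inhibition was expressed relative to those controls.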

[17] = at 5.0 µM (retest, dose inferred, filed as 0.5)
[18] = at 50.0 µM (retest, dose inferred, filed as 5.0)

Measured: growth inhibition

CN(C)c1ccc2c(SCC(=O)OCC(=O)[C@@]3(O)CC[C@H]4[C@@H]5CCC6=CC(=O)C=C[C@]6(C)[C@H]5C(=O)C[C@@]43C)c3ccc(N(C)C)cc3nc2c1
inactive: [1]; at 1.2 µM -7% | [1]; at 3.7 µM -8% | [1]; at 11.0 µM 46% | [2]; at 1.2 µM 16% | [2]; at 3.7 µM -16% | [2]; at 11.0 µM 64% | [3]; at 1.2 µM 1% | [3]; at 3.7 µM 6% | [3]; at 11.0 µM 6% | [3]; at 33.0 µM 63% | [4]; at 1.2 µM -27% | [4]; at 3.7 µM -37% | [4]; at 11.0 µM 69% | [5]; at 1.2 µM -31% | [5]; at 3.7 µM -13% | [5]; [17] 7% | [5]; at 50.0 µM 60.2% | [6]; at 1.2 µM -10% | [6]; at 3.7 µM -5% | [6]; [17] 13% | [6]; at 11.0 µM 55% | [7]; [17] 12% | [8]; at 1.2 µM 9% | [8]; at 3.7 µM 16% | [8]; at 11.0 µM 53% | [9]; [17] 0% | [10]; at 1.2 µM -13% | [10]; at 3.7 µM -4% | [10]; [17] 22% | [10]; at 11.0 µM 55% | [11]; at 1.2 µM -89% | [11]; at 3.7 µM -74% | [11]; at 11.0 µM -15% | [11]; at 33.0 µM 67% | [12]; at 1.2 µM -15% | [12]; at 3.7 µM -30% | [12]; at 11.0 µM 46% | [13]; at 1.2 µM 2% | [13]; at 3.7 µM -18% | [14]; [17] 50% | [15]; at 1.2 µM -9% | [15]; at 3.7 µM 6%
active: [1]; at 33.0 µM 90% | [1]; at 100.0 µM 92% | [2]; at 33.0 µM 91% | [2]; at 100.0 µM 91% | [3]; at 100.0 µM 83% | [4]; at 33.0 µM 89% | [4]; at 100.0 µM 88% | [5]; at 11.0 µM 71% | [5]; at 33.0 µM 90% | [5]; [18] 89% | [5]; at 100.0 µM 89% | [6]; at 33.0 µM 90% | [6]; [18] 86% | [6]; at 50.0 µM 72.9% | [6]; at 100.0 µM 90% | [7]; [18] 92% | [7]; at 50.0 µM 78.7% | [8]; at 33.0 µM 89% | [8]; at 100.0 µM 89% | [9]; [18] 78% | [9]; at 50.0 µM 80.7% | [10]; at 33.0 µM 87% | [10]; [18] 95% | [10]; at 50.0 µM 72.3% | [10]; at 100.0 µM 89% | [11]; at 100.0 µM 83% | [12]; at 33.0 µM 86% | [12]; at 100.0 µM 87% | [13]; at 11.0 µM 71% | [13]; at 33.0 µM 91% | [13]; at 100.0 µM 90% | [14]; [18] 86% | [14]; at 50.0 µM 84.5% | [15]; at 11.0 µM 74% | [15]; at 33.0 µM 90% | [15]; at 100.0 µM 87%

CCC(C)NC1=NCC(C)S1 (stereo unspecified)
active: [10]; [18] 98%
inactive: [1]; at 1.2 µM -9% | [1]; at 3.7 µM -12% | [1]; at 11.0 µM -12% | [1]; at 33.0 µM -29% | [1]; at 100.0 µM -17% | [2]; at 1.2 µM -22% | [2]; at 3.7 µM -14% | [2]; at 11.0 µM -24% | [2]; at 33.0 µM -34% | [2]; at 100.0 µM -28% | [3]; at 1.2 µM -40% | [3]; at 3.7 µM -38% | [3]; at 11.0 µM -27% | [3]; at 33.0 µM -37% | [3]; at 100.0 µM -75% | [4]; at 1.2 µM -18% | [4]; at 3.7 µM -15% | [4]; at 11.0 µM -13% | [4]; at 33.0 µM -19% | [4]; at 100.0 µM -25% | [5]; at 1.2 µM -29% | [5]; at 3.7 µM -20% | [5]; [17] 44% | [5]; at 11.0 µM -32% | [5]; at 33.0 µM -34% | [5]; [18] 41% | [5]; at 50.0 µM 64.1% | [5]; at 100.0 µM -33% | [6]; at 1.2 µM -40% | [6]; at 3.7 µM -48% | [6]; [17] 42% | [6]; at 11.0 µM -63% | [6]; at 33.0 µM -51% | [6]; [18] 36% | [6]; at 50.0 µM 28.9% | [6]; at 100.0 µM -39% | [7]; [17] -9% | [7]; [18] 30% | [7]; at 50.0 µM 58.2% | [9]; [17] 44% | [9]; [18] 49% | [9]; at 50.0 µM 65.7% | [10]; at 1.2 µM -6% | [10]; at 3.7 µM -9% | [10]; [17] 19% | [10]; at 11.0 µM -8% | [10]; at 33.0 µM -16% | [10]; at 50.0 µM 57.7% | [10]; at 100.0 µM -17% | [11]; at 1.2 µM -20% | [11]; at 3.7 µM -21% | [11]; at 11.0 µM -28% | [11]; at 33.0 µM -26% | [11]; at 100.0 µM -22% | [13]; at 1.2 µM -26% | [13]; at 3.7 µM -21% | [13]; at 11.0 µM -16% | [13]; at 33.0 µM -38% | [13]; at 100.0 µM -29% | [14]; [17] 47% | [14]; [18] 27% | [14]; at 50.0 µM 62.6% | [15]; at 1.2 µM -12% | [15]; at 3.7 µM 0% | [15]; at 11.0 µM -6% | [15]; at 33.0 µM -26% | [15]; at 100.0 µM -32%

O=c1ccc2ccccc2c2ccccc12
inactive: [1]; at 1.2 µM -49% | [1]; at 3.7 µM -33% | [1]; at 11.0 µM 52% | [2]; at 1.2 µM -17% | [2]; at 3.7 µM 18% | [3]; at 1.2 µM -4% | [3]; at 3.7 µM 13% | [3]; at 11.0 µM 46% | [4]; at 1.2 µM 3% | [4]; at 3.7 µM 21% | [6]; at 1.2 µM -3% | [6]; at 3.7 µM 22% | [6]; [17] 1% | [16]; at 1.2 µM -9% | [16]; at 3.7 µM 1% | [16]; at 11.0 µM 63% | [9]; [17] 5% | [10]; at 1.2 µM 5% | [10]; at 3.7 µM 47% | [10]; [17] 50% | [11]; at 1.2 µM -27% | [11]; at 3.7 µM 2% | [11]; at 11.0 µM 69% | [12]; at 1.2 µM 15% | [12]; at 3.7 µM 55% | [13]; at 1.2 µM -2% | [13]; at 3.7 µM 12% | [13]; at 11.0 µM 69% | [14]; [17] 39%
active: [1]; at 33.0 µM 97% | [1]; at 100.0 µM 99% | [2]; at 11.0 µM 76% | [2]; at 33.0 µM 98% | [2]; at 100.0 µM 99% | [3]; at 33.0 µM 95% | [3]; at 100.0 µM 99% | [4]; at 11.0 µM 79% | [4]; at 33.0 µM 99% | [4]; at 100.0 µM 99% | [6]; at 11.0 µM 82% | [6]; at 33.0 µM 99% | [6]; [18] 99% | [6]; at 50.0 µM 93.9% | [6]; at 100.0 µM 100% | [16]; at 33.0 µM 98% | [16]; at 100.0 µM 97% | [9]; [18] 99% | [9]; at 50.0 µM 90.4% | [10]; at 11.0 µM 88% | [10]; at 33.0 µM 98% | [10]; [18] 99% | [10]; at 50.0 µM 90.6% | [10]; at 100.0 µM 98% | [11]; at 33.0 µM 98% | [11]; at 100.0 µM 99% | [12]; at 11.0 µM 83% | [12]; at 33.0 µM 99% | [12]; at 100.0 µM 99% | [13]; at 33.0 µM 98% | [13]; at 100.0 µM 98%
